PREPL inhibitor = inhibitors of human prolyl oligopeptidase-like enzyme PREPL; inhibition, % at 5.96 µM; 0.68% of 320,000 active; recombinant PREPL, fluorescence polarization activity-based probe; Q4J6C6; in the data active = inhibition above about 43%;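 also: 0% = enzyme with DMSO and 100% = wells lacking enzyme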
PME-1 inh = PME-1 (human) inhibition; 0.53% of 320,000 active; inhibition, % at 5.9 µM; Q9Y570; AID 2130; recombinant PME-1, FP-Rh probe fluorescence polarization;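 active = inhibition above the campaign mean of all compounds plus 3 SD, cut at about 26% in these data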;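 also: competitive labeling of PME-1 active site by serine hydrolase directed probe; 0% = PME-1 with DMSO and 100% = wells lacking PME-1 enzyme; inhibitors block probe labeling so polarization falls and inhibition rises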
Fam108B inh = blocks mouse Fam108B hydrolase in RBBP9 counter-screen | recombinant Fam108B, FP-Rh probe fluorescence polarization | inhibition, % at 9.51 µM | 0.33% of 300,000 active | AID 1947;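 active = inhibition above the screen mean inhibition plus 3 SD, computed separately per campaign, cut at about 18% in these data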;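 also: inhibitors lower polarization as less probe binds the enzyme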
LYPLA1 inh = counter-screen for PME1 inhibitors: inhibitors of human LYPLA1 | O75608 | recombinant LYPLA1, FP-Rh probe fluorescence polarization | inhibition, % at 5.9 µM | 0.16% of 320,000 active;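 active = inhibition above the mean of all tested compounds plus 3 SD, set per campaign, cut at about 14% in these data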;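 also: inhibitors block serine hydrolase probe labeling of LYPLA1 so polarization falls; 0% = enzyme with DMSO and 100% = wells lacking LYPLA1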
Target sequence (O75608 whole entry, looked up): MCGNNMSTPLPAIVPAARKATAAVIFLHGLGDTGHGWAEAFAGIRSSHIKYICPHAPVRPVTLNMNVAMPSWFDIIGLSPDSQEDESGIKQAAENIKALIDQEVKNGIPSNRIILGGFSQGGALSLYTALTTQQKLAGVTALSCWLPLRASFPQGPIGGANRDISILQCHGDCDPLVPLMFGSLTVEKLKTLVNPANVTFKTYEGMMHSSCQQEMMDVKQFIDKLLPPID
LYPLA2 inh = blocks human lysophospholipase 2, a PME1 counter-screen; O95372; recombinant LYPLA2, FP-Rh probe fluorescence polarization; inhibition, % at 5.9 µM; 0.38% of 320,000 active; AID 2177;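 active = inhibition above the screen-wide mean plus 3 SD, limit set per campaign, cut at about 26% in these data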;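 also: 0% = LYPLA2 with DMSO and 100% = wells lacking LYPLA2 enzyme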
Target sequence (O95372 whole entry, looked up): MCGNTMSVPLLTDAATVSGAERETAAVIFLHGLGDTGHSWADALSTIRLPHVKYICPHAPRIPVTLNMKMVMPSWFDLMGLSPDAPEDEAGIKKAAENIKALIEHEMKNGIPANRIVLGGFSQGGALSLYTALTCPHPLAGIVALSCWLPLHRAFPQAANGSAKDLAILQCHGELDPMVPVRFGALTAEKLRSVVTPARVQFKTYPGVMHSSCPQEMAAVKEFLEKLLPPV
Numbers without * were called inactive. Shown are actives, neighbours in structure and some others; about 1.3% of the full set was active somewhere.

`COc1ccc(C2=NN(S(C)(=O)=O)C(c3ccc4nccnc4c3)C2)cc1` (centres undefined) gave PREPL inhibitor -13.3, PME-1 inh 1.1, Fam108B inh -0.6, LYPLA1 inh 0.4 and LYPLA2 inh -2.3.
For Cc1ccc(CN2C(=O)N/C(=C\c3ccc(-c4ccc(C(=O)O)cc4C)o3)C2=O)cc1 the results were PREPL inhibitor 77.8*, PME-1 inh 6.0, Fam108B inh 10.5, LYPLA1 inh 5.5 and LYPLA2 inh 11.1.
Screening CCCCN(CCCC)CCNC(=O)c1cn(C)c2ccc(S(=O)(=O)N(C)C3CCCCC3)cc2c1=O returned PREPL inhibitor 2.0, PME-1 inh 66.2*, Fam108B inh -4.4, LYPLA1 inh 0.7 and LYPLA2 inh 0.3.
`CCOC(=O)c1ccc(CC(=O)c2ccc(O)cc2O)o1` gave PREPL inhibitor 9.2, PME-1 inh -10.0, Fam108B inh -2.1, LYPLA1 inh -6.5 and LYPLA2 inh 4.6.
Screening COc1cccc(Cn2nnc3c(=O)[nH]c(C4CCCN(C(=O)c5ccccc5Cl)C4)nc32)c1 (centres undefined) returned PREPL inhibitor -0.5, PME-1 inh 57.6*, Fam108B inh -5.3, LYPLA1 inh 2.4 and LYPLA2 inh -0.8.
`COc1ccccc1S(=O)(=O)N1CCNC(=O)C1` gave PREPL inhibitor -7.3.
`O=C(CSc1nc2ccccc2o1)Nc1ccc(N2CCOCC2)cc1` gave PREPL inhibitor 43.6*, PME-1 inh -4.1, Fam108B inh -0.9, LYPLA1 inh 1.3 and LYPLA2 inh 1.7.
CCC(C)(C)C1CCc2c(sc(NC(=O)c3ccccc3C(=O)O)c2C#N)C1 (centres undefined) was read as PREPL inhibitor 12.7, PME-1 inh 27.0*, Fam108B inh -1.8, LYPLA1 inh 2.3 and LYPLA2 inh 4.0.
Screening COc1ccc(-c2nc(NC(=O)c3[nH]c(C)c(C(C)=O)c3C)sc2C)cc1 returned PREPL inhibitor 20.9, PME-1 inh 46.8*, Fam108B inh 15.8, LYPLA1 inh -6.5 and LYPLA2 inh -1.7.
For CCOC(=O)N1CC=C2C(C#N)=C(N)C(C#N)(C#N)[C@H](c3ccccc3OCC)[C@H]2C1 the results were PREPL inhibitor 3.9, PME-1 inh 27.1*, Fam108B inh -1.0, LYPLA1 inh 0.0 and LYPLA2 inh 0.5.
`C#CCOCCOCCOCCNc1nc(N2CCN(C(=O)CCCCCCCCCCNC(=O)[C@H](CO)n3cc(CCCSC)nn3)CC2)nc(N2CCN(C(=O)CCCCCCCCCCNC(=O)[C@H](CCCCN)n3cc(C[C@@H](C)CC)nn3)CC2)n1` gave PREPL inhibitor 29.2, PME-1 inh -16.3, Fam108B inh -19.2, LYPLA1 inh -11.6 and LYPLA2 inh -18.4.
`O=C(NC(C(=O)N/N=C/c1cc([N+](=O)[O-])ccc1O)c1n[nH]c(=O)c2ccccc12)c1ccccc1` (centres undefined) gave PREPL inhibitor 17.0, PME-1 inh 48.7*, Fam108B inh 7.3, LYPLA1 inh -4.4 and LYPLA2 inh -1.7.
COCCn1nnnc1CN(CCc1ccccc1)Cc1cc2cc(OC)ccc2[nH]c1=O was read as PREPL inhibitor 54.0*, PME-1 inh 1.4, Fam108B inh -1.0, LYPLA1 inh 1.6 and LYPLA2 inh 1.0.
Screening CCc1noc(C)c1C(=O)N1CCC(CCC(=O)Nc2cccc(OC)c2)CC1 returned PREPL inhibitor 11.4, PME-1 inh 3.8, Fam108B inh -2.1, LYPLA1 inh -1.4 and LYPLA2 inh 3.0.
For O=C1c2c(O)cc(O)cc2O[C@H](c2ccc(O)c(O)c2)[C@H]1O the results were PREPL inhibitor -2.2, PME-1 inh -1.9, Fam108B inh 2.1, LYPLA1 inh -2.4 and LYPLA2 inh 35.8*.
For Cc1ccc(NC(=O)CSc2nc3sc(C)cc3c(=O)n2C)cc1 the results were PREPL inhibitor -10.3, PME-1 inh 0.2, Fam108B inh -2.2, LYPLA1 inh 1.7 and LYPLA2 inh 4.8.
`O=C(c1ccc2c(c1)OCO2)N1CCCC(c2ccccc2)C1` (centres undefined) gave PREPL inhibitor 2.1, PME-1 inh 33.0*, Fam108B inh 3.8, LYPLA1 inh 1.1 and LYPLA2 inh 2.5.
Screening COc1cc(C(=O)NC(=S)Nc2ccc3oc(=O)ccc3c2)cc(OC)c1OC returned PREPL inhibitor 1.4, PME-1 inh 1.2, Fam108B inh -4.8, LYPLA1 inh 1.7 and LYPLA2 inh 4.5.
`O=C(COC(=O)C1CCCCC1)Nc1ccc(S(=O)(=O)N2CCOCC2)cc1` gave PREPL inhibitor 1.6, PME-1 inh 1.3, Fam108B inh -1.1, LYPLA1 inh 0.8 and LYPLA2 inh 4.4.
O=[N+]([O-])c1cc(S(=O)(=O)Nc2cccc(C(F)(F)F)c2)ccc1-n1nnc2ccccc21 was read as PREPL inhibitor -0.8, PME-1 inh 32.9*, Fam108B inh -3.9, LYPLA1 inh -5.7 and LYPLA2 inh -10.3.
C#Cc1ccc([C@@H]2C=C(C(=O)N3CCN(Cc4ccc5c(c4)OCO5)CC3)O[C@H](OCCCCO)C2)cc1 was read as PREPL inhibitor 44.9*, PME-1 inh -3.2, Fam108B inh 0.8, LYPLA1 inh -0.1 and LYPLA2 inh -2.8.
CCOc1ccccc1N(C)C(=O)CCS(=O)(=O)c1ccc2c(c1)NC(=O)CO2 was read as PREPL inhibitor 19.4, PME-1 inh 1.8, Fam108B inh -0.1, LYPLA1 inh -3.7 and LYPLA2 inh -7.7.
C#CCOCCOCCOCCNc1nc(N2CCN(C(=O)CCCCCCCCCCNC(=O)[C@H]([C@@H](C)CC)n3cc(CCCCN=C(N)N)nn3)CC2)nc(N2CCN(C(=O)CCCCCCCCCCNC(=O)[C@H](CCCCN)n3cc(C[C@@H](C)CC)nn3)CC2)n1 was read as PREPL inhibitor 57.5*, PME-1 inh -9.8, Fam108B inh -9.7, LYPLA1 inh -6.6 and LYPLA2 inh 20.2.
Screening CSc1ccccc1OCc1cc(C(=O)N(C)Cc2ccncn2)no1 returned PREPL inhibitor 7.5, PME-1 inh 0.3, Fam108B inh 5.4, LYPLA1 inh 3.1 and LYPLA2 inh 16.2.
`Nc1[nH]n(-c2ccccc2)c(=O)c1N=Nc1ccc2c(c1)OCCO2` gave PREPL inhibitor 26.9, PME-1 inh 42.6*, Fam108B inh 10.9, LYPLA1 inh 0.5 and LYPLA2 inh 5.8.
`Cc1cccc2cc(/C=N/Nc3ccc(C(=O)O)cc3)c(Cl)nc12` gave PREPL inhibitor 13.9, PME-1 inh 35.6*, Fam108B inh 11.1, LYPLA1 inh 13.9 and LYPLA2 inh 13.5.
COc1cc(OC)cc(C(=O)N2CCN(S(=O)(=O)c3ccc(Cl)s3)CC2)c1 was read as PREPL inhibitor 18.0, PME-1 inh 4.0, LYPLA1 inh -0.6 and LYPLA2 inh 5.4.
For Cc1ccc(-c2cc(C(=O)Nc3ccc(S(=O)(=O)Nc4ncccn4)cc3)[nH]n2)c(O)c1C the results were PREPL inhibitor -0.8, PME-1 inh -37.6, Fam108B inh -15.6, LYPLA1 inh -36.1 and LYPLA2 inh -48.6.
`CC(Sc1nnc(COc2ccc(Cl)cc2)n1Cc1ccco1)C(=O)N1CCNC1=O` (centres undefined) gave PREPL inhibitor -8.8, PME-1 inh 0.8, LYPLA1 inh 0.6 and LYPLA2 inh 5.7.
Screening CC1=NN(C(N)=S)C(=O)C1N=Nc1cccc2ccccc12 (centres undefined) returned PREPL inhibitor 6.1, PME-1 inh 2.5, Fam108B inh 22.9*, LYPLA1 inh -1.5 and LYPLA2 inh 7.6.

Screens from PubChem BioAssay.
